Measurements as given in the supplement of paper PMC11732987, “Enantioselective OTUD7B fragment discovery through chemoproteomics screening and high-throughput optimisation” (Communications Chemistry, 2025).

Tests used:
Test in all cases: log2 ratio of Biotin-Ahx-Ub-VS probe labelling (fragment/DMSO); higher = less target engagement (more negative = stronger competition), active = hit call of the paper (q ≤ 0.05, log2 ratio ≤ -1)
Conditions in all cases: compound concentration: 200 uM; treatment time: 3 h
USP19 = target: T1, USP19 (UniProt O94966)
T1 sequence (whole entry): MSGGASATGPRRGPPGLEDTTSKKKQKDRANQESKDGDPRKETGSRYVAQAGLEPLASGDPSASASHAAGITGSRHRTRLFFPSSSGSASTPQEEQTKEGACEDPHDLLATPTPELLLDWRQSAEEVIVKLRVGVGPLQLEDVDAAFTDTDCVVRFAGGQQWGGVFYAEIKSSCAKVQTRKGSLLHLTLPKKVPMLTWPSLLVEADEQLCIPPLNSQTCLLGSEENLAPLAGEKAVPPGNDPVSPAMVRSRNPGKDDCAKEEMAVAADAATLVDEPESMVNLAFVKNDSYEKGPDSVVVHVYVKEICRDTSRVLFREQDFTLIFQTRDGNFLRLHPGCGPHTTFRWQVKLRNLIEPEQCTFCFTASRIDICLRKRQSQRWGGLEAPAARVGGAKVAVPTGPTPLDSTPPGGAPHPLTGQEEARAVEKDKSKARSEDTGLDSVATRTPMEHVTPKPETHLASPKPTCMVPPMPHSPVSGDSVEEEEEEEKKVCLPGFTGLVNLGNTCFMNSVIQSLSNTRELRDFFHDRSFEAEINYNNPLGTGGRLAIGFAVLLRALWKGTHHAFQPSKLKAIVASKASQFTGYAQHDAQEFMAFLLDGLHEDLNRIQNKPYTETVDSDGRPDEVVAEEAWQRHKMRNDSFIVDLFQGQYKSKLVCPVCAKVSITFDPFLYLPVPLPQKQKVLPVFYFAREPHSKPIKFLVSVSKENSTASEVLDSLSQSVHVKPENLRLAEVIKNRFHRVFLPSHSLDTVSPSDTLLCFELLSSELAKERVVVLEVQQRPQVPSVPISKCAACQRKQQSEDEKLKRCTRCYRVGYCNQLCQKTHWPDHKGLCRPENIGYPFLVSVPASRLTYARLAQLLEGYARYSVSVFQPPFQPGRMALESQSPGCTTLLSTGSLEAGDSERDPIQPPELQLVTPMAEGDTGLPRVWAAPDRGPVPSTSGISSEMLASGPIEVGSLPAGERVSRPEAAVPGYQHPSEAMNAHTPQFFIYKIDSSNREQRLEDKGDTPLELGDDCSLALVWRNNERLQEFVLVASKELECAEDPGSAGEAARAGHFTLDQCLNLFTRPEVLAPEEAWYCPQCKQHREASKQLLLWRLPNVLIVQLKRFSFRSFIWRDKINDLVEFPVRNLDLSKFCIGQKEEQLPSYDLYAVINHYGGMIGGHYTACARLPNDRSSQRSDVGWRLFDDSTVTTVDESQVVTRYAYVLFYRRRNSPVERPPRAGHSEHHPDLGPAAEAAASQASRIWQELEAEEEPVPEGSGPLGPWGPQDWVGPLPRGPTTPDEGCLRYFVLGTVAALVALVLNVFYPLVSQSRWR
Procedure, shortened: (§1)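 HEK293T lysate, 495 µg per sample in Tris/CHAPS/IGEPAL buffer with protease inhibitors, was treated in triplicate with fragment at 200 µM or vehicle for 3 h and then with Biotin-Ahx-Ub-VS at 0.5 µM final for 1 h. Labelled DUBs were NeutrAvidin-enriched, digested with LysC and trypsin, and run by diaPASEF LC-MS/MS. Spectronaut label-free quantities were global-median-normalised, and values are average log2 fragment/vehicle ratios by unpaired t-test on proteins with ≥2 unique peptides.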

USP22 = target: T2, USP22 (UniProt Q9UPT9)
T2 sequence (whole entry): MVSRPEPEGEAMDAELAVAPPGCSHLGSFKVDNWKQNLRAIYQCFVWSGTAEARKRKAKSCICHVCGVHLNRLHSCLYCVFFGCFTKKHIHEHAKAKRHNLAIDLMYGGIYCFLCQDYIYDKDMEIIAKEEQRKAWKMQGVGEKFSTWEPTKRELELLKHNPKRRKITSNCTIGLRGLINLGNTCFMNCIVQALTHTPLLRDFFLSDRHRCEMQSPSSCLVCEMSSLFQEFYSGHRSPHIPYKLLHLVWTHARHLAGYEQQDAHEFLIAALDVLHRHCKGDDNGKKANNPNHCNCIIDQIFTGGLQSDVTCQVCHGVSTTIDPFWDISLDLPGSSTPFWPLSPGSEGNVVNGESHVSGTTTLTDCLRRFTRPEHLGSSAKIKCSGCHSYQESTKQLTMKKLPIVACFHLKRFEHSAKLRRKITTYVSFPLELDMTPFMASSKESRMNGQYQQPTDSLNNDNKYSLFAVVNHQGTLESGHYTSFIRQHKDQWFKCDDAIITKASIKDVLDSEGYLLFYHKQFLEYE
Procedure, shortened: as §1

USP24 = USP24 (UniProt Q9UPU5)
USP24, sequence (Q9UPU5 whole entry): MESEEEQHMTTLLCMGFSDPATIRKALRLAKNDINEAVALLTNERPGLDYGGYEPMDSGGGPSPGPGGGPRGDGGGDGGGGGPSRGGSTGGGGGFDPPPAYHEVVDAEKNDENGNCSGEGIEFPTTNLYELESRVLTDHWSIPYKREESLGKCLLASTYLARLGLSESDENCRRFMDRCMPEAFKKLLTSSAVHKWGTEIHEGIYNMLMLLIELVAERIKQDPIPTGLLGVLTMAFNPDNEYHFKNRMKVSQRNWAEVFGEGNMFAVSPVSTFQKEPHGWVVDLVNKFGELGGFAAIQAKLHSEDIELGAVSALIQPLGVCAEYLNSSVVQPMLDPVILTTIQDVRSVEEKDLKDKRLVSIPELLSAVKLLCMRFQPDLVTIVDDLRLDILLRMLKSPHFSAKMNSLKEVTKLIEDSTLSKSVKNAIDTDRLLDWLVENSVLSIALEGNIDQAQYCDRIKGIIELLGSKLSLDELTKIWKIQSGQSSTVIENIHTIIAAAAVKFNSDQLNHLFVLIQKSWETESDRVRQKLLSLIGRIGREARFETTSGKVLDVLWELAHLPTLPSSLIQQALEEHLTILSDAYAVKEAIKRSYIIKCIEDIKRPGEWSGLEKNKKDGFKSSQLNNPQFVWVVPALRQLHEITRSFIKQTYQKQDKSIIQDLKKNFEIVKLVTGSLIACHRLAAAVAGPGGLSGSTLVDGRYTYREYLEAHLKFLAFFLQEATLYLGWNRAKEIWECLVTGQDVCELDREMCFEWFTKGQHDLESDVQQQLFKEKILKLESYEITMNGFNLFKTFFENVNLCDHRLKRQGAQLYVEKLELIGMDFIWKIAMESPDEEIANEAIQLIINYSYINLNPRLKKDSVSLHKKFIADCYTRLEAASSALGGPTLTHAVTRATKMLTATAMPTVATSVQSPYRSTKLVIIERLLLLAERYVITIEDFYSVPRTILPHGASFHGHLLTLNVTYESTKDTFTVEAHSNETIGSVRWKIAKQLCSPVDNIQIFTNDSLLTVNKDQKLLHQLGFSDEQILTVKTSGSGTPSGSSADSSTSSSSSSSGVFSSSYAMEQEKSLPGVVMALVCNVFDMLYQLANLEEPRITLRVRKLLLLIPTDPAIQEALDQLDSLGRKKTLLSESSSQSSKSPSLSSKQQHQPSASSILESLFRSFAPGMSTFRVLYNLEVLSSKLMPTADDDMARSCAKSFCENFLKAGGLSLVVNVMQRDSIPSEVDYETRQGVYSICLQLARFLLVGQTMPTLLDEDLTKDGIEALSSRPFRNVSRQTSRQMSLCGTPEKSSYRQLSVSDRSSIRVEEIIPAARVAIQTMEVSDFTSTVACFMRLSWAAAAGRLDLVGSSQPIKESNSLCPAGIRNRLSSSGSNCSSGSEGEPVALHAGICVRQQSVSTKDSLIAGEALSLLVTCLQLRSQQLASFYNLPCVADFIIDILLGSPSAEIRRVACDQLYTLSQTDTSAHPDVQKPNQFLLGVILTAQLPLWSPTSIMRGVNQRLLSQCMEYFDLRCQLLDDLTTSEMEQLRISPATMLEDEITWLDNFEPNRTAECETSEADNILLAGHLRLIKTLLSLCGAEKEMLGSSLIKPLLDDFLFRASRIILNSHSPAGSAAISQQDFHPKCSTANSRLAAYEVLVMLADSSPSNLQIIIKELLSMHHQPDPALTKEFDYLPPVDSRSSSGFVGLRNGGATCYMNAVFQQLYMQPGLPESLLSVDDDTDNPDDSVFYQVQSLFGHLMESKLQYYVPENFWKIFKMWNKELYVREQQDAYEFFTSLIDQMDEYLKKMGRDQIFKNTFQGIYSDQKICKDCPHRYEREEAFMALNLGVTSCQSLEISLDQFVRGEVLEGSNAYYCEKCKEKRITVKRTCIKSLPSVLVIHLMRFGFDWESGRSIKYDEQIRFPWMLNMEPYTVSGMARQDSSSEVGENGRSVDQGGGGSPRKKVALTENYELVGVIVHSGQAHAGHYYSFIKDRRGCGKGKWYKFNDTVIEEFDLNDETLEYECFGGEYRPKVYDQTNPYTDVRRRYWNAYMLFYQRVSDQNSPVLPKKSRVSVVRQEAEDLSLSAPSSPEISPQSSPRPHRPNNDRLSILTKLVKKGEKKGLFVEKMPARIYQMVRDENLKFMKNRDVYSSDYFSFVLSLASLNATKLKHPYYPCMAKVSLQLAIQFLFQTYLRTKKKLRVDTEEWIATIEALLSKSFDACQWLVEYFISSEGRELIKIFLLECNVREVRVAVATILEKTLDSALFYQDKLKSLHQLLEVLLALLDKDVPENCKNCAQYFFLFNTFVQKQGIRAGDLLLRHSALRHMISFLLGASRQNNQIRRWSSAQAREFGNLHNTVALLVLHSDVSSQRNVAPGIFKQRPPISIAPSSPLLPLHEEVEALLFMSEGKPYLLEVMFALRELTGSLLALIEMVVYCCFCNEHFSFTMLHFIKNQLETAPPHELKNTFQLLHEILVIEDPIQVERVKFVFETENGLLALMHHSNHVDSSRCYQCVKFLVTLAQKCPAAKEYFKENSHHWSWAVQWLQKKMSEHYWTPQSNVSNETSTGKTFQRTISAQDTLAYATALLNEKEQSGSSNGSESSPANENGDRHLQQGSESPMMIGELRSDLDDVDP
Procedure, shortened: as §1

USP25 = target: T3, USP25 (UniProt Q9UHP3)
T3 sequence (whole entry): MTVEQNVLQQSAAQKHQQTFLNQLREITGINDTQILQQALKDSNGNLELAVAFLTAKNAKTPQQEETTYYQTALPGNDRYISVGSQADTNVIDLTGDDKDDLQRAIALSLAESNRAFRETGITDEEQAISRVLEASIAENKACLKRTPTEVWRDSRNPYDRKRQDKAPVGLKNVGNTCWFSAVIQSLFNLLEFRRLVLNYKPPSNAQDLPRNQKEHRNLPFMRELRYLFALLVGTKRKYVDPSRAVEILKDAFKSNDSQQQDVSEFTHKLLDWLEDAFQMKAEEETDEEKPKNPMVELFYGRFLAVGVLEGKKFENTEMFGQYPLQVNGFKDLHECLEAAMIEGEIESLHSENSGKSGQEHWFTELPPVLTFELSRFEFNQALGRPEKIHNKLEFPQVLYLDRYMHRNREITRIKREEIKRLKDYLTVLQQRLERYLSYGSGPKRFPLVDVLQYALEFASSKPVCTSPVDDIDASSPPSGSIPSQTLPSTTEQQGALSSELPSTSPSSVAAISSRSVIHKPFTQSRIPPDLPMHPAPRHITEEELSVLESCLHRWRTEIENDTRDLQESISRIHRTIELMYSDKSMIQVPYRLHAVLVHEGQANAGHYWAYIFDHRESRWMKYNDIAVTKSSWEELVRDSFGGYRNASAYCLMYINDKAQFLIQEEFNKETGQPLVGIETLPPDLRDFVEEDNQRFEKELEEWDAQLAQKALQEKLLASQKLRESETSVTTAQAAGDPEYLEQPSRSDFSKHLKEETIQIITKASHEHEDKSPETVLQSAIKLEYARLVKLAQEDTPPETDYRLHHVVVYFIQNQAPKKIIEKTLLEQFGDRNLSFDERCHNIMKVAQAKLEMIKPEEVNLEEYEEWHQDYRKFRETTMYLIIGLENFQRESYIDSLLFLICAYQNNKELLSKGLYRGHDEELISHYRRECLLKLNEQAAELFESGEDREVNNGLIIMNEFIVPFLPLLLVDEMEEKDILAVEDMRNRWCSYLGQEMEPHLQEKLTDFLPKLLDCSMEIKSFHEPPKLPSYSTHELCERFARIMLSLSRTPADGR
Procedure, shortened: as §1

USP28 = target: T4, USP28 (UniProt Q96RU2)
T4 sequence (whole entry): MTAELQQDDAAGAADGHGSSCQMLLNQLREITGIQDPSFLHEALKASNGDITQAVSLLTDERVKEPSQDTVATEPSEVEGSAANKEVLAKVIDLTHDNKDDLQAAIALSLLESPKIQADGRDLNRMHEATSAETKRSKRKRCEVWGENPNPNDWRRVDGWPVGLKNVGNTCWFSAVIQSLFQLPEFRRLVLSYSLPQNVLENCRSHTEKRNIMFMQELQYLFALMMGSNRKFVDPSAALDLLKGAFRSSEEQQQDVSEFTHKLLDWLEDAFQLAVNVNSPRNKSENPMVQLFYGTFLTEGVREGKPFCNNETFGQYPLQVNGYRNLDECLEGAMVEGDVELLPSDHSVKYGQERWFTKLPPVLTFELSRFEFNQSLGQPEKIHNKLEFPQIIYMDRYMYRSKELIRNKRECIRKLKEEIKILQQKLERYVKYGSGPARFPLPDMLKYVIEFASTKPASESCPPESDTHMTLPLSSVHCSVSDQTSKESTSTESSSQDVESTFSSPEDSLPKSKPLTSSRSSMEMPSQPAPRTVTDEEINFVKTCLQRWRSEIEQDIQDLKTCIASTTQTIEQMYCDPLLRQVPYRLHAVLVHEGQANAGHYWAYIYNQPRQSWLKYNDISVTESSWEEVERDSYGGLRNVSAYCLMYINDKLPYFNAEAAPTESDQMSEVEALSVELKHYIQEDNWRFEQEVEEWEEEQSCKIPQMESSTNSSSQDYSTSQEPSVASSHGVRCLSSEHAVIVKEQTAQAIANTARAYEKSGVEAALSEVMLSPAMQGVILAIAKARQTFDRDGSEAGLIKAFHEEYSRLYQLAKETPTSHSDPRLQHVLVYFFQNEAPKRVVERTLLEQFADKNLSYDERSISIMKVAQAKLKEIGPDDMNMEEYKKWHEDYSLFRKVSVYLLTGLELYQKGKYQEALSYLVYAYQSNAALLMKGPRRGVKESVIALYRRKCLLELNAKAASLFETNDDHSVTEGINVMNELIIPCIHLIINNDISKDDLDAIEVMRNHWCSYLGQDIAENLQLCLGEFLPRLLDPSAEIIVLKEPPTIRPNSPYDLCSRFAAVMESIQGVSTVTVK
Procedure, shortened: as §1

Measured: log2 ratio of Biotin-Ahx-Ub-VS probe labelling

O=C(CCl)N1CCCCC12CCOCC2
inactive: USP19 -0.481 | USP22 -0.332 | USP24 -0.606 | USP25 -0.341 | USP28 -0.65
